Reference: PubChem BioAssay (NCATS)
Records with an inconclusive call do not appear. Unmarked numbers belong to inactive results. The source made the active and inactive calls. The call rests on the fitted dose curve; in most records, active means well fitted inhibition curve with a large enough effect; inconclusive means small, poorly fitted or top-dose-only effect, or effect the other way; inactive means flat fitted curve, though single readings scatter.

What follows are compounds tested against ATP-dependent 6-phosphofructokinase (Trypanosoma brucei brucei) (UniProt O15648) (assay: qHTS Assay to Find Inhibitors of T. brucei phosphofructokinase: hit validation (AID 492961;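 on activity change, negative = inhibition: luminescence reports ADP formed as PFK phosphorylates fructose-6-phosphate with ATP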)). Settings: T. brucei PFK, ADP-Glo luminescence; series mostly up to 51.4 µM; activity change, negative = inhibition: at the top concentration.
In short: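 Percent activity derived from corrected luminescence, normalized between 0x and 1x enzyme controls, then fitted to concentration-response curves. Conditions: 1.25 nM PFK, 0.1 mM ATP, 0.5 mM F6P, 45 min RT.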
On the % scale 0 is the no-effect control and ±100 the full control effect; potency means the concentration at half of the fitted maximal effect.

ATP-dependent 6-phosphofructokinase (Trypanosoma brucei brucei), sequence (O15648 whole entry, looked up): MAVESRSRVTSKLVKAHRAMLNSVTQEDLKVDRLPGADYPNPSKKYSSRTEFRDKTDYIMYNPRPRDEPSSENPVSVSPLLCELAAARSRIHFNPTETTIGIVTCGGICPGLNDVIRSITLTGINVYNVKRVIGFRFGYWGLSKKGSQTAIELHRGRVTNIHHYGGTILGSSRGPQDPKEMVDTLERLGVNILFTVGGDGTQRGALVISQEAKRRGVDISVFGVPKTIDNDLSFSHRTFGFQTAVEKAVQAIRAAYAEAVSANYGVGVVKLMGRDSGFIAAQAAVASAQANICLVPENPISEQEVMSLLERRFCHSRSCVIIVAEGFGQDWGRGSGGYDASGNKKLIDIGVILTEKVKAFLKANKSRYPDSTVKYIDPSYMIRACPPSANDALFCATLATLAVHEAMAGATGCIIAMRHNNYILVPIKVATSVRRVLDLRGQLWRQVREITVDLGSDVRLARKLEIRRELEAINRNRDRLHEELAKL

Point of comparison: `Cc1cc(C(=O)NNCc2ccccc2)no1`, “activity change, negative = inhibition” value 3.76% [at 24.3 µM]. Against it:
- CCN(CC)Cc1cc(Nc2ccnc3cc(Cl)ccc23)ccc1O — lower, -15.7% [at 24.3 µM]
- CC(C)N=c1cc2n(-c3ccc(Cl)cc3)c3ccccc3nc-2cc1Nc1ccc(Cl)cc1 — lower, -7.67% [at 24.3 µM]
- CC1(C)S[C@@H]2[C@H](NC(=O)[C@@H](NC(=O)N3CCNC3=O)c3ccccc3)C(=O)N2[C@H]1C(=O)O — lower, 0.158% [at 24.3 µM]
- CC[N+](C)(C)Cc1ccccc1Br — higher, 5.49% [at 24.3 µM]

Point of comparison: `COC(=O)C1=C(C#N)NC(C)=C(C(=O)OC(C)C)C1c1cccc([N+](=O)[O-])c1` (configuration not stated), “activity change, negative = inhibition” value 5.52%. Against it:
- C[C@]12O[C@H](C[C@]1(O)CO)n1c3ccccc3c3c4c(c5c6ccccc6n2c5c31)CNC4=O — lower, 2.31%
- CCCCCCCC(=O)O — lower, 0.283%
- O=C(O)c1cc(O)c2c(c1)[O][Bi][O]2 — lower, -15%
- O=C(Nc1ccc(Br)cc1)c1cc(Br)c(Br)s1 — lower, -5.31%
- CO[C@H](C(=O)[C@@H](O)[C@@H](C)O)C1Cc2cc3cc(O[C@H]4C[C@@H](O[C@H]5C[C@@H](O)[C@H](O)[C@@H](C)O5)[C@@H](O)[C@@H](C)O4)c(C)c(O)c3c(O)c2C(=O)[C@H]1O[C@H]1C[C@@H](O[C@H]2C[C@@H](O[C@H]3C[C@](C)(O)[C@H](O)[C@@H](C)O3)[C@H](O)[C@@H](C)O2)[C@H](O)[C@@H](C)O1 (some centres not stated) — lower, -13.1%
- CC(C)=O — lower, 0%
- CCCCC/C=C\C/C=C\CCCCCCCC(=O)O — lower, 2.73%
- CCOC(=O)C1=C(C)NC(C)=C(C(=O)OCC)C1c1ccccc1C=CC(=O)OC(C)(C)C — lower, 2.13%
- CN1Cc2c(N)cccc2C(c2ccccc2)C1 (configuration not stated) — lower, -6.45%
- CCCCC(C)(O)C/C=C/[C@H]1[C@H](O)CC(=O)[C@@H]1CCCCCCC(=O)OC (some centres not stated) — lower, 1.84%
- CC1=C(/C=C/C(C)=C/C=C/C(C)=C/C=C/C=C(C)/C=C/C=C(C)/C=C/C2=C(C)CCCC2(C)C)C(C)(C)CCC1 — lower, 4.43%
- O=S(=O)(O)O — lower, 4.38%
- CC(=O)Oc1cc(C)c(OC(C)=O)c2ccccc12 — lower, -1.67%
- CCCCCCCCCCCC[n+]1ccc2ccccc2c1 — lower, 4.19%
- CCN(CC)CCOc1ccc(-c2nc3cc(Cl)ccc3s2)cc1 — lower, 1.11%
- CC1(C)C(C=C(Cl)Cl)C1C(=O)OCc1cccc(Oc2ccccc2)c1 (configuration not stated) — lower, 0%
- C#CCOc1ccc2c(C)cc(=O)oc2c1 — higher, 8.19%
- O=C(O)CCC(=O)C(=O)O — lower, -23.3%
- O=C(COc1ccc(Cl)cc1)OCCNC12CC3CC(CC(C3)C1)C2 — lower, 1.65%
- CCOC(C)=O — lower, 2.11%
- CN(C)CCCN1c2ccccc2C(C)(C)c2ccccc21 — lower, -3.72%
- Cc1cn([C@H]2C[C@H](O)[C@@H](CO)O2)c(=O)[nH]c1=O — lower, -1.83%
- CC(NNC(=O)c1ccccc1)c1ccccc1 (configuration not stated) — higher, 8.59%
- COC(C(=O)C(O)C(C)O)C1Cc2cc3cc(OC4CC(OC5CC(O)C(O)C(C)O5)C(O)C(C)O4)c(C)c(O)c3c(O)c2C(=O)C1OC1CC(OC2CC(OC3CC(C)(O)C(O)C(C)O3)C(O)C(C)O2)C(O)C(C)O1 (configuration not stated) — lower, -1.05%
- COc1cc(-c2ccc(-[n+]3nc(-c4ccccc4)nn3-c3ccc([N+](=O)[O-])cc3)c(OC)c2)ccc1-[n+]1nc(-c2ccccc2)nn1-c1ccc([N+](=O)[O-])cc1 — lower, 2.08%

In the case of `Clc1cc(Cl)c(OCC#CI)cc1Cl`, the Potency is reported as 12.6 µM (active).
